Screening data (PubChem)
Compounds with a hit are over-represented: about 3% of the library has one in this group of screens.
Statin myotox sup = suppressors of statin myotoxicity in C2C12 myotubes, primary screen, cell-based, single point, plate reader; C2C12 myotubes + simvastatin, ATP luminescence, 48 h; scaled: DMSO 0, geranylgeraniol control 100; rescue of ATP level, % at 7.49 µM; 330,000 tested, 0.78% active; AID 602340, 2012;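 active = mean ATP rescue above about 67%, or every replicate alone reaching that limit, limit read from the data, passing the limit was not always enough; inconclusive = no clear call, values can overlap the other calls; inactive = mean under the limit and some replicate under it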;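 also: myotubes were challenged with 10 µM simvastatin during compound exposure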
Wnt bcat act = Wnt/beta-catenin pathway activators, primary screen, cell-based, plate reader, single point; Wnt/beta-catenin reporter cell assay, activator; activation, % at 9.35 µM; 300,000 tested, 1.2% active; AID 743398, 2014; in the data active = activation above about 30%, passing the limit was not always enough; inconclusive = no clear call, values can overlap the other calls;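 also: 0% = neutral control wells and 100% = positive control wells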
esBAF inh = Bmi1 luciferase reporter increase in mESCs, primary screen, esBAF inhibitor project, mouse ES cells, Bmi1 luciferase knock-in, single point. 350,000 tested, 2% active. 24 h; 100% = twice the neutral-well signal. reporter increase, % at 12.5 µM; in the data active = activation above about 40%; inconclusive = no clear call, values can overlap the other calls;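 also: 0% = median of the plate's neutral control wells and 100% = double that signal; a rise in the Bmi1 reporter signal indicates esBAF inhibition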
MITF TRPM1 HTS = activators of MITF-driven TRPM1 promoter reporter, primary screen, cell-based, SK-MEL-5, luciferase, single point; SK-MEL-5 TRPM1-promoter luciferase, 24 h; % of positive control, neutral wells = 0; activation, % at 12.5 µM; 300,000 tested, 0.75% active; AID 588334, 2011;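 active = mean activation of at least 80% with every replicate also reaching 80%; inconclusive = mean reaches 80% but some replicate falls short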;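 also: 0% = neutral control wells and 100% = parthenolide positive control wells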
Numbers without * were called inactive; ! = not confirmed by another sample.

Screening CC(=O)c1cccc(OCc2cc(C(=O)N(C)Cc3ccc(C)o3)no2)c1 returned Statin myotox sup 0, Wnt bcat act 15, esBAF inh 38 and MITF TRPM1 HTS 43.
COc1ccccc1CC(=O)Nc1cc(C)on1 was read as Statin myotox sup 2, Wnt bcat act -1 and esBAF inh -12.
Screening CCC(=O)NC[C@H]1[C@@H](c2ccc(-c3ccccc3)cc2)[C@@H](CO)N1C(=O)C1CC1 returned Statin myotox sup -1 and esBAF inh 7.
Screening COCC(=O)N(C)C[C@@H]1Oc2ncc(C3=CCCCC3)cc2C(=O)N([C@@H](C)CO)C[C@H]1C returned Statin myotox sup 5 and esBAF inh -2.
`O=C(C[C@H]1C[C@H]2c3cc(NC(=O)NC4CCCC4)ccc3O[C@H]2[C@@H](CO)O1)NCC(F)(F)F` gave Statin myotox sup -7 and esBAF inh 1.
`O=C(Nc1nc2c(s1)CCCC2)c1cccnc1` gave Wnt bcat act 22 and MITF TRPM1 HTS 42.
Screening O=C(CNC(=O)c1ccc(Br)cc1)N/N=C/c1cccnc1 returned Statin myotox sup 109*, Wnt bcat act -2, esBAF inh -3 and MITF TRPM1 HTS -5.
Screening Cc1c(C(=O)OCC(C)(C)CN(C)C)oc2ccccc12 returned Statin myotox sup 95*, Wnt bcat act -3, esBAF inh 29 and MITF TRPM1 HTS 32.
Screening OC(c1ccc(F)c(F)c1)c1nc(-c2cnc3ccccc3c2)cs1 (stereo unspecified) returned Statin myotox sup 22, Wnt bcat act 21 and esBAF inh 51*.
`Cc1ccc(C)c(S(=O)(=O)NCc2ccc(C(=O)N3CCCCC3C)cc2)c1` (stereo unspecified) gave Statin myotox sup 114*, esBAF inh 6 and MITF TRPM1 HTS 14.
`O=C(C[C@@H]1CC[C@@H](NC(=O)NC2CCCCC2)[C@@H](CO)O1)NCc1ccc(Cl)cc1` gave Statin myotox sup 1 and esBAF inh -8.
For O=C(NCc1cc(F)ccc1F)C1CCC(=O)N(C2CCCCCC2)C1 (stereo unspecified) the results were Statin myotox sup 6, Wnt bcat act 11, esBAF inh 48* and MITF TRPM1 HTS 49.
COc1ccccc1C(=O)N1CCC(C(=O)c2ccc(F)cc2)CC1 was read as Statin myotox sup 84*, Wnt bcat act -3, esBAF inh -5 and MITF TRPM1 HTS 4.
For CC(=O)c1c(C)[nH]c(C(=O)OCc2cccc(Cl)c2)c1C the results were Statin myotox sup 1, Wnt bcat act 0, esBAF inh 46* and MITF TRPM1 HTS 31.
Cc1ccc(-c2nnc(-c3cccc4ccccc34)o2)cc1 was read as Statin myotox sup 1, Wnt bcat act 1, esBAF inh 54* and MITF TRPM1 HTS 36.
Screening COc1cccc(NC(=S)N/N=C2\CC3CCC2(C)C3(C)C)c1 (stereo unspecified) returned Statin myotox sup -13, Wnt bcat act 4, esBAF inh 54* and MITF TRPM1 HTS 25.
`C[C@@H]1CN([C@H](C)CO)C(=O)Cc2cc(NS(C)(=O)=O)ccc2O[C@H]1CN(C)C(=O)Nc1ccc(F)cc1` gave Statin myotox sup 4 and esBAF inh -4.
`CC1Cc2ccccc2N1C(=O)/C=C/c1cccc(F)c1` (stereo unspecified) gave Statin myotox sup -14, Wnt bcat act 14, esBAF inh 90* and MITF TRPM1 HTS 96*.
`C[C@@H]1CN([C@@H](C)CO)C(=O)c2cccc(NS(=O)(=O)c3ccc(F)cc3)c2O[C@H]1CN(C)S(=O)(=O)c1ccc(Cl)cc1` gave esBAF inh -1.
Screening Cc1ccc(-c2csc(N/N=C/c3ccco3)n2)c(C)c1 returned Statin myotox sup 4, esBAF inh 69* and MITF TRPM1 HTS 44.
c1ccc2nc3c(nc2c1)[nH]c1ccccc13 was read as Wnt bcat act 93* and MITF TRPM1 HTS 13.
`CC(=O)c1ccc(Nc2ncnc3c2oc2ccccc23)cc1` gave Statin myotox sup -21, esBAF inh 65* and MITF TRPM1 HTS 60.
For Cn1c(CNc2ccc(F)cc2)nc2ccccc21 the results were Statin myotox sup 1, Wnt bcat act 6 and esBAF inh 69*.
For CC(C)n1cc(/C=C2/NC(=O)N(c3cccc(Cl)c3)C2=O)c2ccccc21 the results were Statin myotox sup -3 and esBAF inh -4.
Screening Cc1cc(N2CCOCC2)nc2ccc(NC(=O)CCC(=O)N3CCN(c4ccccc4)CC3)cc12 returned Statin myotox sup -3, Wnt bcat act 4, esBAF inh 53* and MITF TRPM1 HTS 80.
For C[C@@H]1CCCCO[C@H](CN(C)Cc2ccc(C(F)(F)F)cc2)[C@H](C)CN([C@@H](C)CO)C(=O)c2cc(NC(=O)CCCN(C)C)ccc2O1 the results were esBAF inh -2.
`COC(=O)c1c(-c2ccc(OC)cc2)sc2cc(OC)c(OC)cc12` gave Statin myotox sup 2, Wnt bcat act 2, esBAF inh 2 and MITF TRPM1 HTS 13.
For O=C(CC(Nc1ccccc1Cl)C(=O)O)c1ccccc1 (stereo unspecified) the results were Wnt bcat act -2 and MITF TRPM1 HTS -3.
`C=CCn1c(=O)c(C(=O)Nc2ccc(C)cc2)c(O)c2ccccc21` gave Statin myotox sup -5, Wnt bcat act 6 and esBAF inh 67*.
O=C(Nc1ccc(F)cc1)Nc1ccc2c(c1)OCO2 was read as Statin myotox sup -5, Wnt bcat act 27, esBAF inh 66* and MITF TRPM1 HTS 104*.
O=C(NN=C1C2CC3CC1CC(Cl)(C3)C2)c1ccccn1 was read as Statin myotox sup 6, esBAF inh 48* and MITF TRPM1 HTS 8.
O=C(O)c1ccc(C=NN2CCCCCC2)cc1 was read as Statin myotox sup -5, Wnt bcat act 3, esBAF inh 47* and MITF TRPM1 HTS 26.
CSc1nc(N)n2nc(-c3ccc(Cl)cc3)cc2n1 was read as Statin myotox sup -4, Wnt bcat act 49* and esBAF inh inconclusive.
`CC(C)NC(=O)Nc1ccc2c(c1)C(=O)N([C@@H](C)CO)C[C@H](C)[C@H](CN(C)Cc1ccc(Cl)c(Cl)c1)O2` gave Statin myotox sup 1 and esBAF inh -2.
CCOc1ccc(OCc2ccc(C(=O)NCc3ccncc3)o2)cc1 was read as Statin myotox sup -13, esBAF inh 10 and MITF TRPM1 HTS 10.
Screening O=C(c1ccc2nc[nH]c2c1)N1CCN(c2cccc(C(F)(F)F)c2)CC1 returned Wnt bcat act 3 and MITF TRPM1 HTS 14.
